Myeloid diff 2 = compounds promoting myeloid differentiation | ER-HoxA9 myeloid progenitors, lysozyme-GFP differentiation, flow cytometry | AID 624256 | calls only at 10 µM | actives 1% (n = 360,000);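 active = normalized GFP-positive differentiation at or above the plate's own cutoff, the solvent-only control mean plus 3 SD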;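 note: cells exposed to compound for four days before flow analysis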
ABCB6 inh MLPCN = blocks the human ABCB6 transporter. Q9NP58. K562-ABCB6 porphyrin accumulation, flow cytometry, 1 h; hits give low values. fluorescence ratio to DMSO, % at 10 µM. actives 0.19% (n = 360,000). AID 602162;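 active = fluorescence ratio to DMSO below 75%, the collection mean minus 3 SD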;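 note: signal is porphyrin accumulated inside mitochondria; 100% equals median channel fluorescence of DMSO control wells; lower ratio means ABCB6 inhibition with less porphyrin fluorescence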
NOD2-RIPK2 inh = inhibitors of human NOD2-RIPK2 interaction; CHO BLA complementation NOD2-RIPK2, CCF4 ratio; inhibition, % at 4.98 µM; AID 624267; O43353; actives 0.38% (n = 360,000); in the data active = inhibition above about 21%;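 note: 0% = vehicle only and 100% = reference blocker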
TLR4 MyD88 comp = TLR4-MyD88 interaction inhibition in cells | O00206+Q99836 | inhibition, % at 8.4 µM | actives 0.18% (n = 200,000) | AID 861 | HeLa CL3-4 TLR4/MyD88 BLA complementation, FRET ratio; in the data active = inhibition above about 25%;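 note: 0% = vehicle and 100% = reference inhibitor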
TLR9-MyD88 block = blocks human TLR9 binding to MyD88 | actives 0.21% (n = 340,000) | AID 504734 | CHO BLA complementation TLR9-MyD88, CCF4 FRET ratio | inhibition, % at 4.98 µM;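 active = inhibition above the mean over all tested compounds plus 3 SD, cut at about 21% in these data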;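 note: 0% = DMSO only wells and 100% = clavulanate BLA inhibitor control wells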
Target sequence (Q99836 whole entry, looked up): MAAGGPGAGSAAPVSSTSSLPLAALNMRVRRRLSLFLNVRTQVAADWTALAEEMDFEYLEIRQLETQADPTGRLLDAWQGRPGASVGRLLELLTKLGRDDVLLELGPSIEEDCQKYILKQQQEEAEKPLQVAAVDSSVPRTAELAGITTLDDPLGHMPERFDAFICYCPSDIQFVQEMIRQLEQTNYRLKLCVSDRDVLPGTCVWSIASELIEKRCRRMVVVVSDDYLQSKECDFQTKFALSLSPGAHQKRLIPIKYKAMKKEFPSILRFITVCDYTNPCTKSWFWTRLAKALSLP
Target sequence (Q9NR96 whole entry, looked up): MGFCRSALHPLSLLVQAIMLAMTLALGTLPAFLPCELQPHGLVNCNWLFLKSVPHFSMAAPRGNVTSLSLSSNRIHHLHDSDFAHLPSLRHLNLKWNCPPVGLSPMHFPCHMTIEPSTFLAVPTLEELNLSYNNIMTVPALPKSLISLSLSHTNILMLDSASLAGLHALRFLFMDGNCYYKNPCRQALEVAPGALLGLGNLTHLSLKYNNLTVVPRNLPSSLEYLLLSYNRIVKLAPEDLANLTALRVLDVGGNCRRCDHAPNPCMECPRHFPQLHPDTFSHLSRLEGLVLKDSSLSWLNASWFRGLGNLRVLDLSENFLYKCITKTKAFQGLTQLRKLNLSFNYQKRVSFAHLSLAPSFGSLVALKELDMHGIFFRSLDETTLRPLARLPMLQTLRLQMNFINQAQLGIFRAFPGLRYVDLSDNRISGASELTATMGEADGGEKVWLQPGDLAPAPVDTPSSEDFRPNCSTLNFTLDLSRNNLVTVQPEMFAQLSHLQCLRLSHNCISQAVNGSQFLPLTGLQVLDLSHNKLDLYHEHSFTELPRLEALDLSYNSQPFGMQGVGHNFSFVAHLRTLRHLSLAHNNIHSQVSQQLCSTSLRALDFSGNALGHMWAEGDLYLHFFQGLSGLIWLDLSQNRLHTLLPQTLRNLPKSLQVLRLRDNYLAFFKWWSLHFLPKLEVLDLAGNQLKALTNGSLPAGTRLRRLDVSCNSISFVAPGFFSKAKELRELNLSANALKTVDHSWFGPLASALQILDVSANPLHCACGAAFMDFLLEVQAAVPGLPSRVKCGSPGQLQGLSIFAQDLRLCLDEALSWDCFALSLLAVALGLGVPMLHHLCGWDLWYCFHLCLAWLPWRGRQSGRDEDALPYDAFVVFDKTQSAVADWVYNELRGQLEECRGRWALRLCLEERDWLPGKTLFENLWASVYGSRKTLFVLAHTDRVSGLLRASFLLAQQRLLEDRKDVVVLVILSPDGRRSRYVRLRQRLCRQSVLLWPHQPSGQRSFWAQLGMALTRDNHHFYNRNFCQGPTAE
Myeloid diff CP1 = compounds promoting myeloid differentiation | shares compounds with Myeloid diff 2 | ER-HoxA9 myeloid progenitors, GFP/Mac1 double-positive flow | calls only | actives 2% (n = 2,300) | AID 651706;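 active = share of green or green-and-red cells above 9 and 9% in run 1 or 4 and 3% in run 2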
GFP autofluor = counter-screen for myeloid differentiation promoters: compound fluorescence. shares compounds with Myeloid diff 2. ER-HoxA9 myeloid progenitors, no estrogen, GFP autofluorescence flow cytometry; vehicle wells 0%, positive control 100%. AID 651707. fluorescence response, % (test concentration not listed). actives 7.4% (n = 2,300);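 active = over 5% cells positive for green fluorescent reporter, or over 2% positive for both it and APC stain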;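 note: range taken on the double positive population between DMSO and positive control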
* marks the source's active call; other numbers are inactive results. The list is not random: actives were taken first. Their share in the collection is about 1.7%.

`CCN(CC(=O)NC(=O)NC1CCCCC1)Cc1nc2ccccc2c(=O)[nH]1` gave Myeloid diff 2 inactive, ABCB6 inh MLPCN 95.0, NOD2-RIPK2 inh -9.9, TLR4 MyD88 comp -1.3 and TLR9-MyD88 block -12.4.
N#Cc1c2n(c3c(=O)n(Cc4ccc(Cl)cc4)cnc13)CCCCC2 was read as Myeloid diff 2 inactive, ABCB6 inh MLPCN 96.0, NOD2-RIPK2 inh -1.3, TLR4 MyD88 comp 0.3 and TLR9-MyD88 block -2.4.
For Fc1cccc(Cl)c1C1Nc2cccc3cccc(c23)N1 the results were Myeloid diff 2 inactive, ABCB6 inh MLPCN 112.0, NOD2-RIPK2 inh -10.1 and TLR9-MyD88 block -0.3.
Screening COc1ccc(-c2ccc3[nH]c4c(c3c2)CCN2C[C@@H]([C@H](C)O)[C@@H](N(C)C(=O)Nc3cc(Cl)cc(Cl)c3)C[C@@H]42)cc1 returned Myeloid diff 2 active, ABCB6 inh MLPCN 108.0, NOD2-RIPK2 inh -1.0, TLR9-MyD88 block 9.4, Myeloid diff CP1 inactive and GFP autofluor 0.6.
CCOC(=O)N1CCc2c(sc(NC(=O)CN(CC)CC)c2C#N)C1 was read as Myeloid diff 2 inactive, ABCB6 inh MLPCN 97.0 and NOD2-RIPK2 inh -6.7.
For CC(C)(C)C(=O)/C=C1\SCC(=O)N1CC(=O)N1CCN(c2ccccc2)CC1 the results were Myeloid diff 2 inactive, ABCB6 inh MLPCN 104.0, NOD2-RIPK2 inh 4.1, TLR9-MyD88 block -0.6, Myeloid diff CP1 inactive and GFP autofluor 1.1.
`COc1ccc(S(=O)(=O)N2C3CCC2CC(NC(=O)C2CC2)C3)cc1` (centres undefined) gave Myeloid diff 2 inactive, ABCB6 inh MLPCN 90.0, NOD2-RIPK2 inh 3.2, TLR4 MyD88 comp 4.3, TLR9-MyD88 block -12.8, Myeloid diff CP1 inactive and GFP autofluor 0.0.
Cc1ccc(NS(=O)(=O)c2cc3c4c(cccc4c2)C(=O)NC3=O)cc1C was read as Myeloid diff 2 active, ABCB6 inh MLPCN 98.0, NOD2-RIPK2 inh -3.8, TLR9-MyD88 block 0.1, Myeloid diff CP1 inactive and GFP autofluor 2.5.
Screening CCOC(=O)[C@]12CCC=C1N(Cc1ccc(Cl)cc1Cl)C(=O)[C@H](CC(=O)NCCCN1CCCC1=O)C2 returned Myeloid diff 2 inactive, ABCB6 inh MLPCN 88.0 and NOD2-RIPK2 inh -2.4.
c1ccc(Cn2cc(CNc3ccccc3)nn2)cc1 was read as Myeloid diff 2 inactive, ABCB6 inh MLPCN 93.0, NOD2-RIPK2 inh -7.0 and TLR9-MyD88 block 3.1.
`CC(C)N(CC#CCC(O)(c1ccccc1)c1ccccc1)C(C)C` gave Myeloid diff 2 inactive, ABCB6 inh MLPCN 98.0, NOD2-RIPK2 inh -3.7, TLR4 MyD88 comp -4.2, TLR9-MyD88 block -0.2, Myeloid diff CP1 inactive and GFP autofluor 0.0.
`CC1=Nc2ccc(C)c3nc(C)cc(c23)N1c1ccc(C)cc1` gave Myeloid diff 2 active, ABCB6 inh MLPCN 108.0, NOD2-RIPK2 inh 1.7, TLR4 MyD88 comp 7.9, TLR9-MyD88 block -0.1, Myeloid diff CP1 inactive and GFP autofluor 0.0.
`Cc1ccc2cc(C#N)c(N3CCCN(C(=O)C4CCCO4)CC3)nc2c1C` (centres undefined) gave Myeloid diff 2 inactive, ABCB6 inh MLPCN 96.0, NOD2-RIPK2 inh 0.5, TLR4 MyD88 comp -9.2, TLR9-MyD88 block -1.3, Myeloid diff CP1 inactive and GFP autofluor 0.7.
CCn1cc(CN2CCc3c([nH]c4ccccc34)C2c2cccc(OC)c2)c(C)n1 (centres undefined) was read as Myeloid diff 2 inactive, ABCB6 inh MLPCN 100.0, NOD2-RIPK2 inh -9.8 and TLR4 MyD88 comp -4.7.
CCCCN(CC)CCCNC(=O)c1cc2cc3ccc(C)cc3nc2o1 was read as Myeloid diff 2 inactive, ABCB6 inh MLPCN 99.0, NOD2-RIPK2 inh -1.0 and TLR9-MyD88 block 2.9.
For CCOc1ccccc1CNC(=O)C1CCCN(c2ncnc3c2nc2n3CCCCC2)C1 (centres undefined) the results were Myeloid diff 2 inactive, ABCB6 inh MLPCN 98.0, NOD2-RIPK2 inh 6.0 and TLR9-MyD88 block -23.2.
`O=C(Cn1nc(Cc2cccnc2)c2ccccc2c1=O)Nc1ccccc1F` gave Myeloid diff 2 inactive, ABCB6 inh MLPCN 98.0, NOD2-RIPK2 inh -4.9 and TLR9-MyD88 block -4.0.
Screening CN1CCN(c2ccc(CNC(=O)c3ccc(-c4ccc(F)c(F)c4)c4ccoc34)cc2)CC1 returned Myeloid diff 2 active, ABCB6 inh MLPCN 101.0, NOD2-RIPK2 inh 12.9, Myeloid diff CP1 inactive and GFP autofluor 2.5.
`C/C(=N\N=C(N)N)c1ccc(Cl)c(Cl)c1` gave Myeloid diff 2 inactive, ABCB6 inh MLPCN 100.0, NOD2-RIPK2 inh 0.9, TLR4 MyD88 comp 6.3 and TLR9-MyD88 block 6.5.
For COC(=O)C1C(=O)c2c([nH]c(C(=O)OCC3CCCO3)c2C)CC1C (centres undefined) the results were Myeloid diff 2 inactive, ABCB6 inh MLPCN 93.0, NOD2-RIPK2 inh 1.5, TLR4 MyD88 comp -7.7, TLR9-MyD88 block 3.5, Myeloid diff CP1 inactive and GFP autofluor 0.3.
O=c1[nH][nH]cc1C=Nc1ccc(Cl)cc1Cl was read as Myeloid diff 2 inactive, ABCB6 inh MLPCN 97.0, NOD2-RIPK2 inh 0.7, TLR4 MyD88 comp 0.3 and TLR9-MyD88 block -2.1.
CCOC(=O)Cc1csc(NC(=O)c2sc3nc4ccc(CC)cc4cc3c2N)n1 was read as Myeloid diff 2 inactive, ABCB6 inh MLPCN 179.0, NOD2-RIPK2 inh -1.2, TLR4 MyD88 comp 2.8, TLR9-MyD88 block -13.2, Myeloid diff CP1 inactive and GFP autofluor 3.2.
Screening COCC(C)NCc1cccc(OC)c1OC (centres undefined) returned Myeloid diff 2 inactive, ABCB6 inh MLPCN 718.0, NOD2-RIPK2 inh 4.4, TLR4 MyD88 comp -3.0, TLR9-MyD88 block 2.6, Myeloid diff CP1 inactive and GFP autofluor 0.3.
Screening CCc1cc2c(=O)c(-c3nc4ccccc4n3C)c(C)oc2c(CN(CC)CC)c1O returned Myeloid diff 2 inactive, ABCB6 inh MLPCN 103.0, NOD2-RIPK2 inh -11.7, TLR4 MyD88 comp 0.0 and TLR9-MyD88 block -13.0.
CC(OC(=O)c1cc(O)c2ccccc2c1O)C(=O)Nc1ccc(C(N)=O)cc1 (centres undefined) was read as Myeloid diff 2 active, ABCB6 inh MLPCN 128.0, NOD2-RIPK2 inh -3.5, TLR9-MyD88 block -2.6, Myeloid diff CP1 inactive and GFP autofluor 2.6.
Screening Cc1cccc(NC(=O)CN2C(=O)COc3ccc(Cl)cc32)c1 returned Myeloid diff 2 inactive, ABCB6 inh MLPCN 97.0, NOD2-RIPK2 inh 3.6 and TLR9-MyD88 block 5.4.
CCOC(=O)N1CCN(C(=O)CSCC(=O)Nc2nc(-c3ccc4c(c3)OCO4)cs2)CC1 was read as Myeloid diff 2 inactive, ABCB6 inh MLPCN 82.0, NOD2-RIPK2 inh 7.6, TLR4 MyD88 comp 0.5 and TLR9-MyD88 block -10.6.
